High-throughput results from PubChem BioAssay.
An excerpt weighted towards active compounds, which were near 3.5% of everything screened.
MITF primary – human MITF inhibition, primary screen; AlphaScreen MITF homodimerization, bead proximity signal; AID 1259374; 650,000 compounds, 0.91% hits; inhibition, % at 2.6 µM; O75030; in the data active = inhibition above about 50%;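 also: 0% = vehicle wells with protein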
FBW7 activator – human FBW7 E3 ligase activation, primary screen. AlphaScreen FBW7–phospho-cyclin E peptide binding, activator screen. 650,000 compounds, 0.13% hits. AID 1259310. Q969H0. normalized activity (activation), % at 26.1 µM; in the data active = normalized activity above about 1.9%;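 also: purified mutant Fbw7 with reduced substrate affinity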
TEAD-YAP inh – TEAD-YAP interaction inhibition; inhibition, % at 9.12 µM; 640,000 compounds, 1.4% hits; AID 1259422; HEK-TIYL cells, TEAD-Gal4/YAP UAS-luciferase luminescence; in the data active = inhibition above about 32%;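 also: 0% = median of test compound wells and 100% = reference inhibitor wells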
GPR151 ag – activators of human GPR151. Q8TDV0. PathHunter beta-arrestin GPR151 cells, luminescence. activation, % at 11.2 µM. 650,000 compounds, 1% hits; in the data active = activation above about 4.9%;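 also: 0% = median of compound wells and 100% = cells with positive control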
Target sequence (Q8TDV0 whole entry, looked up): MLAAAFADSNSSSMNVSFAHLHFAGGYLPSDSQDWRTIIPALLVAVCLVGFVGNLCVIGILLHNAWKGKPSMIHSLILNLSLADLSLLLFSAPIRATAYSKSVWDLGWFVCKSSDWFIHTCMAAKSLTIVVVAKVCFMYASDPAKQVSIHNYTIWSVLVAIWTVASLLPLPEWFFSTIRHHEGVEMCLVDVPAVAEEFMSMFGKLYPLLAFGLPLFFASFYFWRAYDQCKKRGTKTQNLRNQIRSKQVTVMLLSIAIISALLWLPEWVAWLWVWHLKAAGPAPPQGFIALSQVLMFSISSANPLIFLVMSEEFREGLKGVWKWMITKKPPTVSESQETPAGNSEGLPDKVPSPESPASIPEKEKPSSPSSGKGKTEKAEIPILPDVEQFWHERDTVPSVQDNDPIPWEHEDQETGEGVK
* marks the source's active call; other numbers are inactive results; . = no result shown.

SMILES	MITF primary	FBW7 activator	TEAD-YAP inh	GPR151 ag
CSC1=NSC2=NC(=O)/C(=C\c3ccc([N+](=O)[O-])o3)C(=N)N12	85*	-1	-12	0
N#CC1=C(SCC(=O)Nc2ccccc2)NC(=O)CC1c1ccc(O)cc1 (stereo unspecified)	19	1	31	1
O=C(CSc1nnc2c(n1)[nH]c1ccccc12)Nc1ccc(C(=O)N2CCCCC2)cc1	10	0	34*	1
CC(=O)c1sc(NC(=O)c2ccc([N+](=O)[O-])cc2)nc1C	-4	0	-24	-2
COc1ccc(CNc2c(C)c(C)nc3ncnn23)cc1	12	0	26	1
COCCNc1nccn2c(-c3ccccc3CO)cnc12	16	0	0	0
Cc1cc(C)cc(Oc2coc3cc(OCc4ccc(F)cc4)ccc3c2=O)c1	2	0	-9	-1
CCN1C(=O)/C(=C\c2cc(C)n(-c3ccc(Cl)cc3)c2C)C(C(=O)OC)=C1C	23	7.3*	-5	1
CC(c1ccccc1)N1CC(C(=O)Nc2ccc(Cl)cc2)CC1=O (stereo unspecified)	-6	0	8	5
CN(C)C=Nc1ncc2c3ccccc3n(CCN(C)C)c2c1C#N	8	0	16	-1
O=C(COc1ccccc1)NCCCS(=O)(=O)N1CCN(c2ncccn2)CC1	9	0	-6	-1
O=C1c2cccc3c(Cl)ccc(c23)C(=O)N1O	1	0	45*	-2
COC(=O)c1ccccc1OCCOCCOc1cccc2cccnc12	1	0	-7	1
C/C(=N\NC(=O)c1cc(C)nc2ccccc12)c1ccccc1O	-20	-1	53*	2
COc1ccc(NC(=O)CCS(=O)(=O)c2ccc3c(c2)SCC(=O)N3)cc1OC	-4	0	-4	1
COC(=O)C1=CN(Cc2ccc(F)cc2)C=C(C(=O)OC)C1c1ccccc1OC(C)C	-12	5.0*	8	-3
Cc1nc(C(C)NC(=O)c2cc(COc3ccc(F)cc3F)on2)cs1 (stereo unspecified)	9	2.0*	-4	0
COC(=O)Cn1c(=NC(=O)c2cc3ccccc3oc2=O)sc2c(C)cc(C)cc21	-8	0	-8	-1
Cc1cc(C)c(C#N)c(SCc2nc3cc([N+](=O)[O-])c([N+](=O)[O-])cc3[nH]2)n1	5	0	86*	0
FC(F)(F)C1=Nc2cccc3cccc(c23)N1	114*	0	6	0
COc1cccc(C(=O)COC(=O)CCC(=O)Nc2ccc([N+](=O)[O-])cc2)c1	0	0	0	1
COc1ccc(-c2[nH]nc3c2C(c2cccc(OC)c2OC)C(C#N)=C(N)O3)cc1 (stereo unspecified)	-8	0	-8	0
CCc1ccc(NS(=O)(=O)c2cc(Br)cc3c2N(C(C)=O)CC3)cc1	13	0	47*	0
Oc1ccc(/C=N/Nc2ccc(Cl)nn2)c(O)c1	55*	0	9	-4
COc1cc(/C=C2/C(=O)N(C)c3ccccc32)cc(OC)c1O	19	0	41*	0
SMILES	MITF primary	FBW7 activator	TEAD-YAP inh	GPR151 ag
O=C(NCCOc1ccccc1F)c1ccc2ccccc2n1	-5	0	58*	-3
COc1cc(/C=N/NC(=O)c2n[nH]c3c2CCCC3)ccc1O	10	0	36*	-1
c1ccc(-c2nc(NCCN3CCOCC3)c3ncn(-c4ccsc4)c3n2)cc1	5	0	33*	1
COc1ccccc1Nc1ncnc2c1cnn2-c1ccc(Cl)cc1	-2	0	-71	2
Cc1ccc(C(=O)/C=C/Nc2ccccc2C(N)=O)cc1	-3	0	56*	-5
CC1CCN(S(=O)(=O)c2ccc3[nH]cc(C(=O)N4CCc5ccccc54)c(=O)c3c2)CC1	7	0	1	2
CCC(C)C1N=C2c3ccccc3N=C(SCC(=O)NCc3ccc(C)cc3)N2C1=O (stereo unspecified)	6	0	8	-2
Cc1cccc(/N=C/c2nc(-c3ccccc3)oc2O)n1	-2	1	-54	-3
C#CCN(C)C(=O)c1c(C)nc2sccn12	19	1.9*	10	0
c1ccc(CN=C2NN=C(c3ccccc3)CS2)cc1	5	0	-27	1
COc1ccc(CCNc2nc(Cl)ncc2C)cc1	13	0	42*	1
c1ccc(Nc2nc(NCCN3CCOCC3)c3ncn(C4CCCCC4)c3n2)cc1	6	0	16	0
Cc1nc2c(C(=O)NCCN(C)C)cnn2c(C)c1Cc1ccccc1Cl	-1	0	4	2
Oc1ccc(CCNc2nc(Nc3ccccn3)nc3c2ncn3-c2ccccc2)cc1	-9	0	34*	1
N#Cc1c(SCC(=O)c2ccc(Br)cc2)nc2c(c1-c1ccco1)CCCC2	-1	0	0	1
Cc1ccc(C(Nc2cc(Cl)ncn2)C(F)(F)F)cc1 (stereo unspecified)	3	1	34*	1
CSCCC(NC(=O)c1cccc(C)c1)C(=O)N(C)Cc1ccc(C)cc1 (stereo unspecified)	-1	0	1	1
CC(=O)c1cccc(NC(=O)CSc2ccc(-c3ccccn3)nn2)c1	47	-2	5	-4
CC1CCC(C(C)C)C(OC(=O)Cn2c(-c3ccc(F)cc3)[n+](C)c3ccccc32)C1 (stereo unspecified)	6	0	40*	1
FC(F)(F)Oc1cccc(-c2nccc(NCc3cccc(C(F)(F)F)c3)n2)c1	-8	0	50*	0
CSc1ccccc1C(=O)Nc1cc(C)nn1C(C)C	4	0	-10	-1
Cc1ccc(N2CCOCC2)cc1	11	0	4	1
COc1ccc(-c2cc(=O)c3ccc(O)cc3o2)cc1	-1	0	56*	-3
COc1ccc(-n2nc([N+](=O)[O-])c(=Nc3ccccc3)n2O)cc1	11	0	54*	0
COc1ccccc1N1CCN(c2c(-c3ccc(C)cc3)c(=O)c2=O)CC1	-3	0	71*	4
SMILES	MITF primary	FBW7 activator	TEAD-YAP inh	GPR151 ag
CNC(=O)c1ncccc1Nc1cc(Nc2ccc3c(c2)CCC(=O)N3)ncc1C(F)(F)F	-8	0	35*	1
N#CC1=C(N)Oc2ccc3ccc(O)cc3c2C1c1cccnc1 (stereo unspecified)	1	0	4	0
COc1ccccc1NC(=O)Nc1c(SC)nsc1SC	8	0	37*	-1
CCOc1ccc(-n2cc(-c3ccccc3)c3c(NCc4ccc5c(c4)OCO5)ncnc32)cc1	5	0	0	1
COc1cccc(C(=O)NNC(=O)C(=O)NC(C)C)c1	10	0	0	0
CC1(c2csc(Nc3ccccc3Cl)n2)CCC(=O)O1 (stereo unspecified)	11	0	35*	-2
COc1ccc(CC(=O)Nc2ccc(Cl)cc2C(=O)O)cc1	3	0	1	-2
c1ccc(-n2cnc3c(NCc4nc5ccccc5[nH]4)nc(N4CCc5ccccc5C4)nc32)cc1	3	0	-13	1
